# Results taken from PMC7862700, “An all-to-all approach to the identification of sequence-specific readers for epigenetic DNA modifications on cytosine”.
# How the values were obtained:
# Assay in all cases: DAPPL (digital affinity profiling via proximity ligation, sequencing); 10 mM Tris-HCl pH 7.5, 50 mM NaCl, 1 mM DTT, 4% glycerol, room temperature, 30 min; GST-TFs on glutathione beads, 16-mer random dsDNA library, 0.1% formaldehyde crosslink after washing; high values mean tight binding
# FEV = target: T1, FEV (Homo sapiens, UniProt Q99581 1-238); settings: protein: recombinant; tags: N-terminal GST; dsDNA, one strand shown
# T1 sequence: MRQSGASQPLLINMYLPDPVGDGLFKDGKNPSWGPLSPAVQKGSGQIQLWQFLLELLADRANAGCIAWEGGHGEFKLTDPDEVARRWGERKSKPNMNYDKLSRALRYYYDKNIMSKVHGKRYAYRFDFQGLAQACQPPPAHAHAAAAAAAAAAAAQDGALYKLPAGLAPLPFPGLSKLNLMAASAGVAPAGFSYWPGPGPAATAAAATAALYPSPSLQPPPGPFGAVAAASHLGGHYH
# Method in brief: (§1)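 Yeast served to express human transcription factors as GST fusions, which were then captured on glutathione beads and labelled with DNA barcodes. Pooled with a tag-only sample, they were incubated with 200 nmole of a 16-mer random double-stranded DNA library for 30 min at room temperature in Tris/NaCl/DTT/glycerol buffer, washed, crosslinked with 0.1% formaldehyde, ligated by proximity, amplified by PCR and sequenced. Dividing each hexamer's read frequency for a factor by its frequency for the tag-only sample gives the binding signal.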
# ETV5 = ETV5 (Homo sapiens, UniProt P41161 1-510); settings: protein: recombinant; tags: N-terminal GST; dsDNA, one strand shown
# Method in brief: as §1
# HSF1 = HSF1 (Homo sapiens, UniProt Q00613 1-529); settings: protein: recombinant; tags: N-terminal GST; chain copies: 3; dsDNA, one strand shown
# Method in brief: as §1
# SPIC = target: T2, SPIC (Homo sapiens, UniProt Q8N5J4 1-248); settings: protein: recombinant; tags: N-terminal GST; dsDNA, one strand shown
# T2 sequence: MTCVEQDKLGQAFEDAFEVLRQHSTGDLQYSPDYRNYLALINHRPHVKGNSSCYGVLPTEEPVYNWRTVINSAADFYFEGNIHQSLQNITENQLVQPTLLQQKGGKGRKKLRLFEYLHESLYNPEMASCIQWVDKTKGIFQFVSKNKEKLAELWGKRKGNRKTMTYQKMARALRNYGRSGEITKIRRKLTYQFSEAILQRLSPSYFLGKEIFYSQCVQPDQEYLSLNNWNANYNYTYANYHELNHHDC
# Method in brief: as §1
# ELF4 = ELF4 (Homo sapiens, UniProt Q99607 1-663); settings: protein: recombinant; tags: N-terminal GST; dsDNA, one strand shown
# Method in brief: as §1
# ELK4 = target: T3, ELK4 (Homo sapiens, UniProt P28324-2 1-405); settings: protein: recombinant; tags: N-terminal GST; dsDNA, one strand shown
# T3 sequence: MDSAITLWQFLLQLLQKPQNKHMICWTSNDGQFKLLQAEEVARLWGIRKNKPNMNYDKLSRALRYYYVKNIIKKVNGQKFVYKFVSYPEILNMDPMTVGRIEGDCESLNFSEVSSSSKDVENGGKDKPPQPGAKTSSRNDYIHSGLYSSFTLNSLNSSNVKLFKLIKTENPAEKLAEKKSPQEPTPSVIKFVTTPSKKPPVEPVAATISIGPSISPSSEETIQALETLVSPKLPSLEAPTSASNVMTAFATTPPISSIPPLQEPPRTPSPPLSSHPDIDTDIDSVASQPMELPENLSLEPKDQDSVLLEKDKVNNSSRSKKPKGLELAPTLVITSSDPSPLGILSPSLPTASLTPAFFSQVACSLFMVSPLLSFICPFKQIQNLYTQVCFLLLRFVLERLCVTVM
# Method in brief: as §1
# ETV2 = target: T4, ETV2 (Homo sapiens, UniProt O00321 1-342); settings: protein: recombinant; tags: N-terminal GST; dsDNA, one strand shown
# T4 sequence: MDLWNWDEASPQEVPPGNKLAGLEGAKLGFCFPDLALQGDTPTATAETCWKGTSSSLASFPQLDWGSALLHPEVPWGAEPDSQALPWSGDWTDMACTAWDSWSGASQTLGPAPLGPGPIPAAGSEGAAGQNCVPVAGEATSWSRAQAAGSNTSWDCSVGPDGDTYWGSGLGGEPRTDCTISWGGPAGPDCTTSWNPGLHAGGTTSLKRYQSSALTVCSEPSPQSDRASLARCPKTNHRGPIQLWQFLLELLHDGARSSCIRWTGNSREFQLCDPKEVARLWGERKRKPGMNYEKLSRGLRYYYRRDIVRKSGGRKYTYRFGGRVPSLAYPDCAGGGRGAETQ
# Method in brief: as §1
# ELF3 = target: T5, ELF3 (Homo sapiens, UniProt P78545 1-371); settings: protein: recombinant; tags: N-terminal GST; dsDNA, one strand shown
# T5 sequence: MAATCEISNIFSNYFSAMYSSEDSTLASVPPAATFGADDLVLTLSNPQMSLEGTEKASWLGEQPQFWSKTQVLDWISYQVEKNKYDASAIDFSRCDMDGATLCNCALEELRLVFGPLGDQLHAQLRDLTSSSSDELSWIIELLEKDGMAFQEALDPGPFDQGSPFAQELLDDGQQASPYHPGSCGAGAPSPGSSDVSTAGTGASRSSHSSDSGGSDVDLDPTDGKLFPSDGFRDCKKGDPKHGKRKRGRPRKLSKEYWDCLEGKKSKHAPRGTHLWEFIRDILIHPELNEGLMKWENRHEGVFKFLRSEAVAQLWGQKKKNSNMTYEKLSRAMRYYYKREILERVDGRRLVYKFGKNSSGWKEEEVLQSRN
# Method in brief: as §1
# CRX = CRX (Homo sapiens, UniProt O43186 1-299); settings: protein: recombinant; tags: N-terminal GST; dsDNA, one strand shown
# Method in brief: as §1
# ETV1 = ETV1 (Homo sapiens, UniProt P50549 1-477); settings: protein: recombinant; tags: N-terminal GST; dsDNA, one strand shown
# Method in brief: as §1
# ERF = target: T6, ERF (Homo sapiens, UniProt P50548 1-548); settings: protein: recombinant; tags: N-terminal GST; dsDNA, one strand shown
# T6 sequence: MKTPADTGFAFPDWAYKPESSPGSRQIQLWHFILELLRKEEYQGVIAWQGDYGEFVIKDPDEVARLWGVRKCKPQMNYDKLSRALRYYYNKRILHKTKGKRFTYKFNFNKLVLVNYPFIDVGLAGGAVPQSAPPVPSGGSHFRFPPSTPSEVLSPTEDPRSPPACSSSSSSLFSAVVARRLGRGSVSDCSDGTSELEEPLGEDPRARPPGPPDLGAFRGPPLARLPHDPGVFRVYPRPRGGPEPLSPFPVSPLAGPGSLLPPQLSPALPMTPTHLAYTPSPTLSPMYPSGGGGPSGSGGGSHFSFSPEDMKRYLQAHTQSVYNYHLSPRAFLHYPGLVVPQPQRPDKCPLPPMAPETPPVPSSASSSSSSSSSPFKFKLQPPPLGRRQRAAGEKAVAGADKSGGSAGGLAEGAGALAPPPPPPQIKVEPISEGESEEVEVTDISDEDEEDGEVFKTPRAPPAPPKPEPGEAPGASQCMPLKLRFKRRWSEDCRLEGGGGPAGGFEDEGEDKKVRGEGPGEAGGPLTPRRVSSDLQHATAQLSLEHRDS
# Method in brief: as §1
# ETV3L = target: T7, ETV3L (Homo sapiens, UniProt Q6ZN32 1-361); settings: protein: recombinant; tags: N-terminal GST; dsDNA, one strand shown
# T7 sequence: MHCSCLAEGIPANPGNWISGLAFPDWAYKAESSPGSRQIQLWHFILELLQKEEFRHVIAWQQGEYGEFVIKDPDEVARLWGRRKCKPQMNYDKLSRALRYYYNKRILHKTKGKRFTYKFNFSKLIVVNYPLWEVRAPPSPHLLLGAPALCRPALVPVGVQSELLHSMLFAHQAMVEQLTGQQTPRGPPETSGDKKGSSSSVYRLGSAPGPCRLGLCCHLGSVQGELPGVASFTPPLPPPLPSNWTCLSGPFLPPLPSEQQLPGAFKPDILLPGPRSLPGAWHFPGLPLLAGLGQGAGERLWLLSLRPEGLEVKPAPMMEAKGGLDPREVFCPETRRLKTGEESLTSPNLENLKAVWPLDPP
# Method in brief: as §1
# ETS2 = target: T8, ETS2 (Homo sapiens, UniProt P15036 1-469); settings: protein: recombinant; tags: N-terminal GST; dsDNA, one strand shown
# T8 sequence: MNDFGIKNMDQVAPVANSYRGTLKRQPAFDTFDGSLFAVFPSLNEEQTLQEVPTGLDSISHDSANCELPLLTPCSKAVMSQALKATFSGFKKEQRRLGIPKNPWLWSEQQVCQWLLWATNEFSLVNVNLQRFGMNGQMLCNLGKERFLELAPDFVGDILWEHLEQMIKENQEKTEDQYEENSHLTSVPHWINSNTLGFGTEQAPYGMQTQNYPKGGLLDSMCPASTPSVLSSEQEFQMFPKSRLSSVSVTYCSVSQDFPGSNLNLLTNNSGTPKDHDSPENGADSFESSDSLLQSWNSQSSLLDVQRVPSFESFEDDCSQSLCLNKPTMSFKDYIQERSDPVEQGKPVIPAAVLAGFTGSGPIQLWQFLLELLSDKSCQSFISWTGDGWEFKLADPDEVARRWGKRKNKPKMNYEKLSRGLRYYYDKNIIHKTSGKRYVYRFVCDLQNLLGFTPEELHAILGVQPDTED
# Method in brief: as §1
# SPDEF = target: T9, SPDEF (Homo sapiens, UniProt O95238 1-335); settings: protein: recombinant; tags: N-terminal GST; dsDNA, one strand shown
# T9 sequence: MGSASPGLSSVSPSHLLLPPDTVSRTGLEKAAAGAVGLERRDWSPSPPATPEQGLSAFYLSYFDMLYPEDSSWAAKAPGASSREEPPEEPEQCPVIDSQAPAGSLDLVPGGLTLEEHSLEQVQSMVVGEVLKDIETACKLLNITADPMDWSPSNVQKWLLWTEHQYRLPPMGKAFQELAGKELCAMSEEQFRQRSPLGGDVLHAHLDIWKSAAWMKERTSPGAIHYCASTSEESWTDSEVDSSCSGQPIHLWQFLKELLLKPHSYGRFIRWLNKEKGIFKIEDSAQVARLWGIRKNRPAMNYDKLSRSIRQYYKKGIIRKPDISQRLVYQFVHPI
# Method in brief: as §1
# ELF5 = target: T10, ELF5 (Homo sapiens, UniProt Q9UKW6-2 1-255); settings: protein: recombinant; tags: N-terminal GST; dsDNA, one strand shown
# T10 sequence: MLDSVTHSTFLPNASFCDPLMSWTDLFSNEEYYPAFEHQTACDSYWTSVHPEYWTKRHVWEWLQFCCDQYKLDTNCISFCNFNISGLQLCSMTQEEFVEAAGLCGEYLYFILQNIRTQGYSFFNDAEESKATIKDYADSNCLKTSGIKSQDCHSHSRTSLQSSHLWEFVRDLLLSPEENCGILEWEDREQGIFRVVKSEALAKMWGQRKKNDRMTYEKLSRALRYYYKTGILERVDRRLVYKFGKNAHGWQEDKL
# Method in brief: as §1
# ETV3 = target: T11, ETV3 (Homo sapiens, UniProt P41162-2 1-143); settings: protein: recombinant; tags: N-terminal GST; dsDNA, one strand shown
# T11 sequence: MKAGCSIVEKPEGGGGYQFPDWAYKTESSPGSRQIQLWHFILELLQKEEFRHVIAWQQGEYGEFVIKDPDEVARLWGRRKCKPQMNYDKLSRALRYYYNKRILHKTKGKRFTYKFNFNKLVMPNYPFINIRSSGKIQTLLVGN
# Method in brief: as §1
# ETV6 = ETV6 (Homo sapiens, UniProt P41212 1-452); settings: protein: recombinant; tags: N-terminal GST; dsDNA, one strand shown
# Method in brief: as §1
# Chain of ETV6 (P41212 whole entry): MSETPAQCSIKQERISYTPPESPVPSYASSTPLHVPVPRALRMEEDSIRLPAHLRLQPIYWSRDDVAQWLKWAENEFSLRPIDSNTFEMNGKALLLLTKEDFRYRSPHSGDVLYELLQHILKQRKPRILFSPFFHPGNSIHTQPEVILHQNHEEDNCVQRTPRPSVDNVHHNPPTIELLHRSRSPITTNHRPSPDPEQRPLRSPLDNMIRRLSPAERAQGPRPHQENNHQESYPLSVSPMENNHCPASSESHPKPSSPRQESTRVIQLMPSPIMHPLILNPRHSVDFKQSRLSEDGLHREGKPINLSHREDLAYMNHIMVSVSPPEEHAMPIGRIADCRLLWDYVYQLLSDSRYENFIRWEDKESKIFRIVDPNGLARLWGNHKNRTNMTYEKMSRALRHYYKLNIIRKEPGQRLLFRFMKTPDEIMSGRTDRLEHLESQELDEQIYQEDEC
# Chain of ELF4 (Q99607 whole entry): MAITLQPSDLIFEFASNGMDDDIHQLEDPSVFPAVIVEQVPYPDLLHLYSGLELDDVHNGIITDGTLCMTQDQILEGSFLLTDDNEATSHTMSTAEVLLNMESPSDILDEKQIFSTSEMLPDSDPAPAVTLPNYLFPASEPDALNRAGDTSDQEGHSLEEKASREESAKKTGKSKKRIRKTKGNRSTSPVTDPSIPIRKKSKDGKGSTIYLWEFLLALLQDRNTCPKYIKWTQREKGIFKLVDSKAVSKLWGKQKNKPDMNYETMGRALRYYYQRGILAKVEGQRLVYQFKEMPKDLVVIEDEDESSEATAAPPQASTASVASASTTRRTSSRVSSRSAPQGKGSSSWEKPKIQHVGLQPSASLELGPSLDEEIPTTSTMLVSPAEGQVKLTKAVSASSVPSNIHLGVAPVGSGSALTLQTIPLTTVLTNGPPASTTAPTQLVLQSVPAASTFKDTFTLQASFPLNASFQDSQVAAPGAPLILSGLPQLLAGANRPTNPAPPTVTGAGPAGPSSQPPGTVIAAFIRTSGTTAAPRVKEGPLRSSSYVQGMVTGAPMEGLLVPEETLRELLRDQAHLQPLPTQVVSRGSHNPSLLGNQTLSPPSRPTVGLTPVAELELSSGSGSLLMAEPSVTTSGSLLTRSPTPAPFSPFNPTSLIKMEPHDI
# Chain of HSF1 (Q00613 whole entry): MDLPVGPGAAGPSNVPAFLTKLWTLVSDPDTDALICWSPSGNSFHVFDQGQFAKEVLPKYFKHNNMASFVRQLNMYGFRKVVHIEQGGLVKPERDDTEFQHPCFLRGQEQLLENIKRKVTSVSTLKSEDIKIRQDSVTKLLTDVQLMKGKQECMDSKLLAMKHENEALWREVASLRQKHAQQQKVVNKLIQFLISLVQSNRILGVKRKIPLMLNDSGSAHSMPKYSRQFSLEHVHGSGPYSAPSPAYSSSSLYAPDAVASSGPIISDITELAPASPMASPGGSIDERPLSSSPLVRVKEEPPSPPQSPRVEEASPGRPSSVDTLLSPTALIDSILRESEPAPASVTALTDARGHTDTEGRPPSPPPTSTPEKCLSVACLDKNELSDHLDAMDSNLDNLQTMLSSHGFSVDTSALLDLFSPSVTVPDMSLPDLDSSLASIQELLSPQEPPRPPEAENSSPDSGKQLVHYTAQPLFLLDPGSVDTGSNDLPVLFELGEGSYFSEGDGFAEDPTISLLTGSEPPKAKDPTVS
# Chain of ETV1 (P50549 whole entry): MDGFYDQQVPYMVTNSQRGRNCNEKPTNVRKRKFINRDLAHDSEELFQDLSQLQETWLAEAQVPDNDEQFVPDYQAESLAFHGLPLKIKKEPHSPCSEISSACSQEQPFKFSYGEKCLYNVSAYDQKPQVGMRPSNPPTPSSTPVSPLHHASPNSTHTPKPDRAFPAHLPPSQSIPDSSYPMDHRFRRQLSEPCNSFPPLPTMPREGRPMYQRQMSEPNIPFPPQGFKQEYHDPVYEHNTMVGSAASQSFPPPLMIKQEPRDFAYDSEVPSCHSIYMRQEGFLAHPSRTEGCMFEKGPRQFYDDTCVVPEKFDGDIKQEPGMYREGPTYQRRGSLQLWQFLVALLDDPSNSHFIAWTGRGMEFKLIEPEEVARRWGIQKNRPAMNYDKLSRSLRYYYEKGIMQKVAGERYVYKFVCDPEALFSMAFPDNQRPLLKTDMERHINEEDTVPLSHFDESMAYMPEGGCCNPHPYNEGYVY
# Chain of ETV5 (P41161 whole entry): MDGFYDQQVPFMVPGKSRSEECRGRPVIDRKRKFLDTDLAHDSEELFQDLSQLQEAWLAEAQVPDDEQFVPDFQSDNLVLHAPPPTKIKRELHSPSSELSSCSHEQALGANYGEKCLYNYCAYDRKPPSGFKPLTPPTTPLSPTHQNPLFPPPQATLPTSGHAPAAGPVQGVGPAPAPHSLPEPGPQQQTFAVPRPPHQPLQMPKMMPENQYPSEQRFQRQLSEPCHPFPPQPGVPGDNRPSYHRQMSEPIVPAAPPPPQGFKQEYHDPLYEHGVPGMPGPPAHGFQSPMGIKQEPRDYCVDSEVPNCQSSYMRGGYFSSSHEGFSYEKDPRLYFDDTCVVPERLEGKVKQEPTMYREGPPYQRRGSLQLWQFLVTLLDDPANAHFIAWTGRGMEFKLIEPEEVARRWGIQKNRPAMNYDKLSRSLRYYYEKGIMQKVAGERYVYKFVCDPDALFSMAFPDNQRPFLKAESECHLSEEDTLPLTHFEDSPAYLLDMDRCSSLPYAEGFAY
# Chain of CRX (O43186 whole entry): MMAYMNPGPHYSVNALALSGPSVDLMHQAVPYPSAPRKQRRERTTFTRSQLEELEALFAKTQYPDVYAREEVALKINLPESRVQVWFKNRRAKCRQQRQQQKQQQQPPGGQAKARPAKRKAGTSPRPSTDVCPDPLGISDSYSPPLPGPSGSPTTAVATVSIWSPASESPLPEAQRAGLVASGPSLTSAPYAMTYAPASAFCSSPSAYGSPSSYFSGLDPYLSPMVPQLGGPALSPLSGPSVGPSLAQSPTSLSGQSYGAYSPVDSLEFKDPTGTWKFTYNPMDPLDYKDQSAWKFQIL
sequence,measurement,setting,value
TCACAA,binding signal,FEV,"1.14 fold enrichment (6-mer frequency, TF over GST control)"
same,binding signal,ETV5,"1.12 fold enrichment (6-mer frequency, TF over GST control)"
same,binding signal,HSF1,"1.03 fold enrichment (6-mer frequency, TF over GST control)"
same,binding signal,SPIC,"1.18 fold enrichment (6-mer frequency, TF over GST control)"
same,binding signal,ELF4,"1.12 fold enrichment (6-mer frequency, TF over GST control)"
same,binding signal,ELK4,"1.21 fold enrichment (6-mer frequency, TF over GST control)"
same,binding signal,ETV2,"1.16 fold enrichment (6-mer frequency, TF over GST control)"
same,binding signal,ELF3,"1.15 fold enrichment (6-mer frequency, TF over GST control)"
same,binding signal,CRX,"1.09 fold enrichment (6-mer frequency, TF over GST control)"
same,binding signal,ETV1,"1.13 fold enrichment (6-mer frequency, TF over GST control)"
same,binding signal,ERF,"1.23 fold enrichment (6-mer frequency, TF over GST control)"
same,binding signal,ETV3L,"1.14 fold enrichment (6-mer frequency, TF over GST control)"
same,binding signal,ETS2,"1.23 fold enrichment (6-mer frequency, TF over GST control)"
same,binding signal,SPDEF,"1.19 fold enrichment (6-mer frequency, TF over GST control)"
same,binding signal,ELF5,"1.11 fold enrichment (6-mer frequency, TF over GST control)"
same,binding signal,ETV3,"1.08 fold enrichment (6-mer frequency, TF over GST control)"
same,binding signal,ETV6,"1.03 fold enrichment (6-mer frequency, TF over GST control)"
